Rows were chosen to be rich in hits. Some 6.2% of all compounds tested hit in one or more screens of this group.
ATXN2 expr inh = reduces ATXN2 reporter expression in HEK-293 cells; HEK-293 ATXN2-luciferase reporter, luminescence, 24 h; Potency, µM (top dose mostly 57 µM), for inactives: at the top dose activity change, negative = inhibition, actives largely listed as inhibitors; 360,000 compounds, 0.72% hits; AID 1745845; note: % is set by controls: 0 for no effect and ±100 for the full control effect; nearly all actives have a fitted effect of over 55% in size
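ATXN2-luciferase reporter cells (luciferase flanked by upstream and downstream ATXN2 gene portions) were treated 24 h at 37 °C with compounds at up to 57 uM. SteadyGlo luminescence gave expression; GF-AFC fluorescence gave viability.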
HT1080 IDH1KD tx = HT-1080 IDH1 knockdown cell toxicity (counter line) | Potency, µM (highest dose often 46.1 µM), without a hit: top-dose activity, negative = toxicity, usual class: cytotoxic | 360,000 compounds, 2% hits | HT-1080 IDH1 knockdown viability, ATP luminescence, 48 h | AID 686971;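 note: 0% = DMSO wells and -100% = cell-free medium wells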
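Using the IDH1-knockdown HT-1080 line run in the same batch and compound series as the NT line, viability after 48 h at 37 °C was determined by CellTiter-Glo luminescence and expressed as % activity.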
HT1080NT lethal = kills 2HG-producing HT-1080-NT fibrosarcoma cells; HT-1080-NT fibrosarcoma viability, CellTiter-Glo ATP luminescence, 48 h; Potency, µM (titrated, usually from 46.1 µM), without a hit: top-dose activity, negative = less viability, actives largely listed as cytotoxic; 360,000 compounds, 1.6% hits;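 note: NT is the 2HG producing partner of a matched IDH1 knockdown line; 0% = DMSO-treated cells and -100% = media-only wells without cells; nearly all actives have a fitted effect of over 55% in size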
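Fibrosarcoma NT cells, 750 per well in 5% FBS RPMI, were exposed to compound for 48 hours. Viability: CellTiter-Glo luminescence.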
S2 tox = cell viability loss in ATXN counter-screen | S2 cells (HEK-293 line with an ATXN2-luciferase reporter) viability, CellTiter-Fluor protease fluorescence, 24 h | 400,000 compounds, 0.49% hits | AID 651635 | Potency, µM (top dose mostly 56.7 µM), hits mostly cytotoxic; note: nearly all actives have a fitted effect of over 40% in size
KB-V1 cytotox = KB-V1 MDR subline cytotoxicity; KB-V1 MDR cells viability, CellTiter-Glo, 72 h; 400,000 compounds, 3.4% hits; AID 1347076; Potency, µM (doses to about 46.1 µM), actives largely listed as cytotoxic; note: % is set by controls: 0 for no effect and ±100 for the full control effect; nearly all actives have a fitted effect of over 60% in size
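Potencies derive from concentration-effect curves fitted to normalized luminescence (CellTiter-Glo) of KB-V1 cells treated for 72 h at 37 degrees C in phenol-red-free DMEM containing 10% FBS.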
KB-3-1 cytotox = KB-3-1 parental cell cytotoxicity; KB-3-1 viability, CellTiter-Glo ATP luminescence, 72 h; Potency, µM (top dose mostly 46.1 µM), actives largely listed as cytotoxic; AID 1347075; 400,000 compounds, 1.4% hits; note: % is set by controls: 0 for no effect and ±100 for the full control effect; nearly all actives have a fitted effect of over 60% in size
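Parental KB-3-1 adenocarcinoma cells in phenol-red-free DMEM with 10% FBS were pin-treated with compounds at several concentrations, incubated 72 h at 37 °C, and viability read by CellTiter-Glo luminescence; concentration-effect curves were fitted after normalization.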
Starred values were filed as active, the others as inactive; i = inactive; ? = inconclusive; nt = no result shown; ! = not confirmed by another sample. Calls come from the whole dose curve; as a rule, active = well fitted curve in the direction sought with a large enough effect; inconclusive = small, poorly fitted or top-dose-only effect, or another doubt; inactive = no such curve, though single readings can be large; an effect the other way counts as inactive or inconclusive. Potency is the fitted concentration of half-maximal effect.

SMILES	ATXN2 expr inh	HT1080 IDH1KD tx	HT1080NT lethal	S2 tox	KB-V1 cytotox	KB-3-1 cytotox
CCCCOc1ccc(C(=O)CCN2CCOCC2)cc1	18.9µM*	-16.9%	?	nt	i	i
CC(=O)c1nn(-c2ccccc2)cc1C(=O)c1cccc(Br)c1	nt	-1.4%	-5.9%	?	i	i
CCN(c1ccccc1)c1nc(N)nc(C#N)n1	nt	nt	nt	nt	i	i
CN(C)CCCNC(=O)c1ccc(-c2cc(O)c3ncccc3c2)cc1	?	nt	nt	i	?	i
NC(=O)c1cccc(Nc2nc(C(N)Cc3ccc(C(F)(F)F)cc3)cs2)n1 (centres undefined)	28.2µM*	?	7.31µM*	?	i	?
O=C(Nc1nc2c(s1)CN(Cc1ccccc1)CC2)c1cccc(S(=O)(=O)N2CCc3ccccc32)c1	-4.6%	-21.7%	-0.8%	i	6.51µM*	?
Cc1ccccc1Cn1cc(NC(=O)c2noc3c2CC(C(C)(C)C)CC3)cn1 (centres undefined)	-26.1%	?	?	i	18.4µM*	i
COc1ccc(NC(=O)COc2ccc(/C=C/c3cc[n+](C)cc3)cc2OC)cc1	-6.6%	7.0%	-2.5%	i	i	?
CNC(=O)c1ccsc1NC(=O)c1ccc(S(=O)(=O)N2CCCc3ccccc32)cc1	?	-3.2%	-14.2%	i	?	8.2µM*
Cc1nn2c(C)c(C(=O)NCc3cccc(Br)c3)cnc2c1-c1ccccc1	nt	nt	nt	nt	i	i
Cc1ccc(NC(=O)CNCc2ccccc2Cl)cc1S(=O)(=O)N(C)C	7.3%	-7.4%	-9.0%	i	i	i
CN(CC(=O)NCc1ccc(F)cc1)S(=O)(=O)c1cccc2nsnc12	-2.4%	8.7%	0.0%	?	i	i
N#Cc1c(-c2ccc(Cl)cc2)c(-c2ccc(Cl)cc2)nn(CCOC(=O)CCC(=O)O)c1=O	-10.0%	7.31µM*	5.17µM*	?	7.31µM*	2.31µM*
CCOC(=O)c1cnc2c(Cl)c(Cl)ccc2c1N1CCN(C)CC1	-17.9%	16.4µM*	14.6µM*	i	?	i
O=S(=O)(N=C1C=CC(=NS(=O)(=O)c2ccccc2)c2ccccc21)c1ccccc1	nt	?	-15.1%	i	i	?
CO[C@H]1C[C@H](O[C@H]2[C@H](C)[C@@H](O[C@@H]3O[C@H](C)C[C@H](N(C)C)[C@H]3O)[C@@H](C)C[C@]3(CO3)C(=O)[C@H](C)[C@@H](O)[C@@H](C)[C@@H](C)OC(=O)[C@@H]2C)O[C@@H](C)[C@@H]1O	nt	nt	nt	i	nt	nt
Cc1cc(C(=O)N/N=C/c2ccc(-c3ccccc3Cl)o2)n[nH]1	2.7%	-0.6%	1.4%	i	23.1µM*	?
CCN(CC)S(=O)(=O)c1cccc(NC(=O)c2cc(-c3cccs3)nn2-c2ccccc2)c1	-8.1%	-0.2%	12.3%	i	3.66µM*	i
Cc1ccc(S(=O)(=O)N2[C@H](CC(=O)c3cccs3)OC[C@@H]2C(C)C)cc1	nt	?	?	nt	18.4µM*	18.4µM*
COc1ccc2sc(N(CCCN(C)C)C(=O)c3ccc(S(=O)(=O)N(C)Cc4ccccc4)cc3)nc2c1	-34.1%	-3.4%	-8.9%	?	?	?
O=C1NC(=O)c2cc(Br)cc3cccc1c23	-13.2%	?	9.2%	i	?	i
COC(=O)c1c(CCl)noc1C(=O)NCC1CCCO1 (centres undefined)	11.4%	23.1µM*	-17.9%	i	i	i
CCc1ccc(C(=O)C(C)CN2CCCCC2)cc1 (centres undefined)	-5.2%	nt	nt	i	nt	nt
COc1cccc(C(=O)Nc2cccc(OCc3cc(=O)n4cc(C)ccc4n3)c2)c1	nt	nt	nt	nt	i	i
NC(=O)c1cc(S(=O)(=O)NCC2CCC(C(=O)Nc3ccc(Cl)cc3)CC2)cs1 (centres undefined)	0.9%	nt	nt	i	i	i
SMILES	ATXN2 expr inh	HT1080 IDH1KD tx	HT1080NT lethal	S2 tox	KB-V1 cytotox	KB-3-1 cytotox
Cc1cccc(Cn2c(=O)n(CCCC(=O)NCc3ccco3)c(=O)c3ccccc32)c1	-24.8%	?	?	?	14.6µM*	9.2µM*
COc1ccc(C(CCNCc2ccc(N(C)C)cc2)c2ccccc2OC)cc1 (centres undefined)	?	29.1µM*	?	i	?	i
COC(=O)c1ccc(Cl)c(NS(=O)(=O)c2ccc3c(c2)OCCO3)c1	-12.3%	4.61µM*	?	i	9.2µM*	5.8µM*
C=C(C(=O)c1ccccc1)C(NC(C)(C)C)c1ccccc1 (centres undefined)	7.52µM*	5.8µM*	6.51µM*	?	?	3.66µM*
CC(CNC(=O)c1cc2ccccn2n1)c1ccccc1 (centres undefined)	32.3%	nt	nt	i	i	i
COc1ccc(C2=C(CN(C)C)C(c3ccccc3)c3ccccc3O2)cc1 (centres undefined)	?	23.1µM*	20.6µM*	?	11.6µM*	i
Cc1ccc(NC(=O)CCSc2nnc(-c3ccco3)o2)cc1	0.6%	3.9%	2.8%	i	23.1µM*	?
CC(OC(=O)c1ccc(F)cc1)C(=O)Nc1nc(-c2cccc([N+](=O)[O-])c2)cs1 (centres undefined)	8.7%	14.6%	8.7%	i	20.6µM*	i
Cn1c2ccccc2c(=O)c2c(=O)n(C3CCCCCC3)c(C3CCCCC3)nc21	414.6%	3.6%	0.5%	nt	?	?
CCOC(=O)C1=C[C@@H](C(C)(C)C)N(S(=O)(=O)c2ccc(C)cc2)[C@H]1c1ccccc1Cl	-16.0%	?	-15.2%	?	?	i
Cc1nc(S(=O)(=O)c2ccc(Cl)cc2)nc2c1CCC2	-10.2%	0.2%	-0.6%	i	14.6µM*	i
Brc1cc(Br)c2ncnc(N3CCCCC3)c2c1	-23.3%	?	9.2µM*	i	?	8.2µM*
Cc1cccc(N2CCN(C(=O)CCNS(=O)(=O)c3ccc4c(c3)CCN4C(=O)C3CC3)CC2C)c1 (centres undefined)	-18.0%	nt	nt	i	i	i
O=C(N/N=C/c1cc(Br)cs1)c1ccc2c(c1)OCCO2	-18.9%	11.6µM*	2.91µM*	i	?	?
CCCCCC(=O)N(c1ccc(OCC)cc1)S(=O)(=O)c1ccc2c(c1)n(C)c(=O)n2C	7.0%	nt	nt	i	i	i
Cc1ccc(NC(=O)CN2C(=O)CCn3nc(-c4cccn4C)cc32)c(Cl)c1	10.6%	nt	nt	i	i	i
Cc1ccc2cc(C#N)c(SCc3nnc(-c4ccccc4[N+](=O)[O-])o3)nc2c1	-17.6%	20.1%	19.2%	i	13µM*	9.2µM*
Cc1cc(=O)[nH]c(N/N=C/c2ccc(-c3ccc(F)cc3)o2)n1	26.0%	8.2µM*	?	i	?	?
CCCS(=O)(=O)Nc1cccc(-c2cn3ccc(C)cc3n2)c1	16.2%	nt	nt	i	i	i
Cc1cccc(C(=O)OC(C)C(=O)N2CCc3ccccc3C2)c1C (centres undefined)	4.0%	-0.2%	-0.4%	?	18.4µM*	i
COc1ccccc1CNC(=O)c1ccc2c(c1)nc(C)n2-c1cccc(C)c1	-14.7%	nt	nt	i	i	i
